Measurements taken from PubChem BioAssay (NCI).
This is part of a sample that, as a whole, favours compounds with a hit. Of some 83,000 tested, about 20% had one in any assay.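 Compound tested at a single concentration for 48 hours in 96-well plates; a percent growth value below 10 was scored as active.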 Activity calls are given as the source filed them.

test system: UACC-62 melanoma; test: NCI-60 one-dose screen, 48 h (100 = growth as untreated, 0 = no growth, -100 = all killed); conditions: 10 µM
Method: Growth inhibition of the UACC-62 human tumor cell line is measured as a screen for anti-cancer activity. Cells are grown in 96 well plates and exposed to the test compound for 48 hours. Compounds are tested at a single concentration, which is 10^-5 M for most compounds. The reported endpoint is percent growth (GI% or GIPRCNT), where numbers from 0 - 100% represent growth inhibition, and numbers from -100% - 0 represent cell death. For example, a value of 40 represents 60% growth inhibition. A value of 0 means no net growth occurred over the course of the experiment. A value of -40 indicates 40% of cells at the beginning of the experiment died by the end of the experiment. A value of -100 means all cells are dead at the end of the experiment.
NCI-60 Human Tumor Cell Lines Screen was performed using the standard one-dose NCI protocol, which is described in more detail at https://dtp.cancer.gov/discovery_development/nci-60/default.htm.
Compounds with GIPRCNT values below 10 were considered active. Activity score was based on GIPRCNT using the following formula: […]
Score is 0 for GIPRCNT values of 100 or above, 50 for GIPRCNT values of 0, and 100 for GIPRCNT values of -100.

Row | SMILES | growth
1 | CN(C)N=Nc1nn(C(=O)Nc2ccc(Cc3ccccc3)cc2)c2ccccc12 | -8.25% (active)
2 | CN1CC[C@@H](c2c(O)cc(O)c3c(=O)cc(-c4ccccc4Cl)oc23)[C@@H](O)C1 | -48.8% (active)
3 | O=C(Nc1cccc(Br)c1)c1cc(=O)[nH]c2ccccc12 | 80.9% (inactive)
4 | CCOC(=O)C(=Cc1ccc(Br)cc1)C(=O)OCC | -72.6% (active)
5 | COc1ccc([N+](=O)[O-])c(C(=O)O)c1 | 106% (inactive)
6 | COc1cc(-c2nc(Nc3nc4ccccc4s3)[nH]c(=O)c2C#N)cc(OC)c1O | 102% (inactive)
7 | COc1cc(C(=O)/C=C/c2cc(-c3cc(OC)c(OC)c(OC)c3)n[nH]2)cc(OC)c1OC | 51% (inactive)
8 | C=C(C(=O)c1ccccc1)C(NC(C)(C)C)c1ccccc1 (stereo not given) | 0.104% (active)
9 | CN(C)C=Nc1cc(Cl)ccc1Cl | 99.1% (inactive)
10 | Cc1cc(Nc2ccc(Cl)cc2)nc(NCCCNc2ccnc3cc(Cl)ccc23)n1 | -80.2% (active)
11 | COc1cc(-c2cc(/C=C/C(=O)c3ccc(N)cc3)[nH]n2)cc(OC)c1OC | 20.6% (inactive)
12 | O=C(CCCCC(=O)Nc1ccc2c(c1)/C(=C/c1ccc[nH]1)C(=O)N2)NO | 68.5% (inactive)
13 | CNc1ncc(-c2ccc(C(F)(F)F)cc2)c(NC2CCCCCC2)n1 | 89.9% (inactive)
14 | C#Cc1ccc(-n2c(/C=C/c3ccc4ccccc4c3)nc3ncccc3c2=O)cc1 | 26.7% (inactive)
15 | N#CCCN1C/C(=C/c2ccccc2)C(=O)/C(=C/c2ccccc2)C1 | 0.851% (active)
16 | COc1cc(NC(=O)CCSc2nc3ccc(C)cc3c(=O)n2Cc2ccccc2)cc(OC)c1OC | 85% (inactive)
17 | CC1=C(N2CCOCC2)C(N2CCOCC2)=C(C)C(=O)C1=O | 109% (inactive)
18 | O=C1C(c2ccccc2)C2C=CC(C2)N1O (stereo not given) | 101% (inactive)
19 | COC(=O)[C@@H]1[C@H](O)[C@H](C)[C@H](O)[C@@](C)(O)/C=C\C=C(C)C(=O)Nc2c(C)c(OC(C)=O)c3c(c2O)C(=O)C(C)=C2OCOC(=C23)C(C)=C[C@@](C)(O)[C@H](O)[C@@H](C)[C@H]1OC(C)=O | 97.8% (inactive)
20 | O=C1CC[C@@H]2CCCC[C@@H]2C1 | 94.6% (inactive)

Row | SMILES | growth
21 | CC1CC(=O)OC(C)C1 (stereo not given) | 114% (inactive)
22 | COc1cc(/C=C2\Oc3cc(OCC(=O)c4ccccc4)ccc3C2=O)cc(OC)c1OC | 96.7% (inactive)
23 | C[C@@H]1C=C2C(=O)O[C@@H]3CC[C@H](C1)[C@]23O | 91.6% (inactive)
24 | COc1ccccc1/C=C/C(=O)c1ccccc1 | 67.3% (inactive)
25 | Nc1ccc2c(c1)C1(CCC2)NC(=O)NC1=O (stereo not given) | 106% (inactive)
26 | CC(=O)CSC(C)=O | 107% (inactive)
27 | Fc1cc(C(F)(F)F)ccc1-c1cncnc1NC1CCCCCC1 | 78.9% (inactive)
28 | CC(C)N(CCNc1nc(C(Cl)(Cl)Cl)nc2cc(Cl)ccc12)C(C)C | -62.2% (active)
29 | Nc1c(C(=O)Nc2ccccc2Cl)sc2nc3c(cc12)C(=O)CCC3 | 47.1% (inactive)
30 | COc1ccc2c(c1)-c1c(c3cc(OC)ccc3n(CCN(C)C)c1=O)C2=O | 36.9% (inactive)
31 | CC(C)=NNc1ncnc2c1ncn2C1OC(CO)C(O)C1O (stereo not given) | 34.7% (inactive)
32 | Cc1ccc(NC(=O)NC2CCCCC2)cc1 | 105% (inactive)
33 | Cc1cs/c(=N\NC(=O)c2cc(-c3cc4ccccc4o3)nn2-c2ccccc2)n1-c1ccccc1 | 79.6% (inactive)
34 | FC(F)(F)c1ccc(-c2cnc(-n3cc(COCCN4CCCCC4)nn3)nc2NC2CCCCCC2)cc1 | -79.2% (active)
35 | CCCCN(CCCC)c1cc(C(=O)CCCCCN)c2ccccc2n1 | 105% (inactive)
36 | COc1ccc(/C=C2/CN(CCC#N)C/C(=C\c3ccc(OC)cc3)C2=O)cc1 | -27.5% (active)
37 | Oc1[nH]c2ccc(Cl)cc2c1/C=c1/ccc2c(c1)N=C(c1cc(F)cc(F)c1)N=2 | 44.8% (inactive)
38 | CCN(CC)CCSCCN(CC)CC | 102% (inactive)
39 | CCOC(=O)N/N=C\C(C)=N\NC(=O)OCC | 99.3% (inactive)
40 | COc1cc(-c2nc(-c3nnc(-c4ccc(F)c(Cl)c4)o3)c3ccccn23)cc(OC)c1OC | 33.9% (inactive)
